What was measured:
Details in all cases: concentration: 1 μM, replicates: in singlicate; n = 1
[1] = tested on: EPHB6
[2] = tested on: ERBB2
[3] = tested on: ERBB3
[4] = tested on: ERBB4
[5] = tested on: T1, ERK1
T1 construct: gene MAPK3

[6] = tested on: T2, ERK2
T2 construct: gene MAPK1

[7] = tested on: T3, ERK3
T3 construct: gene MAPK6

[8] = tested on: T4, ERK4
T4 construct: gene MAPK4

[9] = tested on: T5, ERK5
T5 construct: gene MAPK7

[10] = tested on: T6, ERK8
T6 construct: gene MAPK15

[11] = tested on: ERN1
[12] = tested on: T7, FAK
T7 construct: gene PTK2

[13] = tested on: FER
[14] = tested on: FES
[15] = tested on: FGFR1
[16] = tested on: FGFR2
[17] = tested on: FGFR3
[18] = tested on: FGFR4
[19] = tested on: FGR
[20] = tested on: FLT1
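Note: KINOMEscan kinase panel screen.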

Compound | %Inh [1] [%] | %Inh [2] [%] | %Inh [3] [%] | %Inh [4] [%] | %Inh [5] [%] | %Inh [6] [%] | %Inh [7] [%] | %Inh [8] [%] | %Inh [9] [%] | %Inh [10] [%] | %Inh [11] [%] | %Inh [12] [%] | %Inh [13] [%] | %Inh [14] [%] | %Inh [15] [%] | %Inh [16] [%] | %Inh [17] [%] | %Inh [18] [%] | %Inh [19] [%] | %Inh [20] [%]
COc1ccc(Nc2ncc(C#N)c(Nc3ccccc3C(N)=O)n2)cc1N1CCN(C)CC1.Cl [GSK1558669] | 98.3 | 80 | 96.6 | 88 | 7 | 0 | 100 | 100 | 99.9 | 98.9 | 92 | 100 | 99.5 | 99.3 | 100 | 99.8 | 99.9 | 85 | 96.5 | 100
Cc1c(Cn2c(C)nn3c(=O)cc(N4CCOC(C)C4)nc23)cccc1C(F)(F)F (centres unmarked) [GSK2344444] | 0 | 0 | 0 | 0 | 0 | 0 | 0 | 11 | 0 | 26 | 24 | 0 | 25 | 0 | 3 | 0 | 4 | 0 | 0 | 25
CCc1nc(-c2cccc(C)c2)c(-c2ccnc(NCc3ccccc3)c2)s1 | 5 | 22 | 2 | 3 | 0 | 11 | 0 | 5 | 3 | 0 | 16 | 0 | 0 | 6 | 0 | 8 | 0 | 0 | 8 | 0
COc1cc2ncn(-c3cc(OCc4sccc4Cl)c(C(N)=O)s3)c2cc1OC [GSK448459] | 28 | 44 | 0 | 31 | 0 | 0 | 8 | 0 | 0 | 20 | 0 | 0 | 10 | 0 | 0 | 15 | 13 | 0 | 9 | 15
CN1c2ccc(NCc3ccc(F)cc3)cc2-c2c(cnn2C)S1(=O)=O | 0 | 7 | 27 | 0 | 0 | 0 | 0 | 0 | 3 | 22 | 0 | – | 0 | 4 | 2 | 2 | 0 | 0 | 0 | 0
O=C(c1ccc(-c2cc(-c3c[nH]nc3-c3ccccn3)ccn2)cc1)N1CCOCC1 [GW812171] | 0 | 11 | 0 | 0 | 0 | 0 | 0 | 16 | 0 | 5 | 54 | 0 | 0 | 0 | 4 | 0 | 0 | 0 | 0 | 0
NS(=O)(=O)c1cccc(-c2ccc3ncc(N4CCOCC4)nc3c2)c1 [GSK1535721] | 25 | 32 | 11 | 1 | 0 | 0 | 0 | 0 | 10 | 0 | 2 | 0 | 3 | 6 | 0 | 0 | 22 | 15 | 27 | 13
O=C(NOCC1CC1)c1ccc(F)c(F)c1Nc1ccc(I)cc1Cl | 0 | 0 | 0 | 0 | 0 | 8 | 0 | 17 | 0 | 8 | 0 | 0 | 0 | 0 | 0 | 0 | 0 | 0 | 0 | 10
CN1c2ccc(CNc3ccc(F)cc3)cc2-c2c(cnn2C)S1(=O)=O | 0 | 13 | 9 | 0 | 0 | 0 | 0 | 0 | 0 | 0 | 0 | – | 25 | 0 | 0 | 0 | 0 | 9 | 0 | 0
O=C(NCCNc1ccnc(Nc2ccc(F)cc2)n1)Nc1ccccc1F [GSK1379880] | 17 | 9 | 0 | 38 | 0 | 0 | 0 | 8 | 0 | 0 | 11 | 0 | 11 | 0 | 0 | 0 | 0 | 11 | 3 | 4
O=C(NCCNc1ccnc(Nc2ccc(F)cc2)n1)c1cc2ccccc2s1 [GSK1379874] | 11 | 1 | 0 | 51 | 0 | 0 | 0 | 3 | 0 | 0 | 54 | 0 | 16 | 0 | 0 | 62 | 6 | 0 | 15 | 19
N#Cc1ccc(-c2cc(-c3c[nH]nc3-c3ccccn3)ccn2)cc1 [GW693028] | 2 | 28 | 0 | 27 | 6 | 0 | 0 | 3 | 0 | 10 | 0 | 0 | 7 | 4 | 0 | 0 | 0 | 12 | 21 | 0
CSc1ccc(-c2cc3ncnc(SCC(=O)O)c3s2)cc1 | 33 | 22 | 7 | 0 | 0 | 19 | 0 | 14 | 2 | 18 | 0 | 0 | 10 | 9 | 5 | 0 | 0 | 0 | 23 | 2
COc1ccc(Nc2nccc(N3CCC(NC(=O)Nc4cc(C)ccc4C)C3)n2)cc1 (centres unmarked) [GSK1379741] | 0 | 6 | 0 | 52 | 0 | 0 | 0 | 1 | 0 | 0 | 0 | 0 | 0 | 0 | 0 | 0 | 0 | 0 | 5 | 16
Fc1ccc(-c2ncn(CCCN3CCOCC3)c2-c2ccccn2)cc1 [SB-211742] | 0 | 10 | 52 | 6 | 0 | 5 | 0 | 0 | 19 | 0 | 0 | 29 | 0 | 10 | 0 | 0 | 0 | 0 | 27 | 23
CC(=O)Nc1ccc(COc2ccc(Nc3ccnc4cc(-c5ccccn5)ccc34)cc2)cc1.Cl [GW440148] | 53 | 12 | 0 | 73 | 0 | 0 | 6 | 47 | 14 | 0 | 17 | 1 | 0 | 13 | 0 | 0 | 14 | 0 | 36 | 99.2
Cc1cccc(Cn2ccn3c(=O)cc(N4CCOCC4)nc23)c1 [GSK2297542] | 24 | 1 | 0 | 27 | 20 | 5 | 27 | 32 | 0 | 0 | 16 | 0 | 30 | 10 | 0 | 16 | 16 | 10 | 32 | 20

Source: PMC5540273 (PLoS ONE, 2017)
